According to PubChem BioAssay (NCATS):
Results filed as inconclusive are left out. The source made the active and inactive calls. Calls come from the whole dose curve; as a rule, active = well fitted inhibition curve with a large enough effect; inconclusive = small, poorly fitted or top-dose-only effect; inactive = flat fitted curve, though single readings scatter.

Key:
Assay in all cases: qHTS profiling for inhibitors of Plasmodium falciparum proliferation (AID 504749); note: nearly all actives have a fitted effect of over 60% in size
Details in all cases: P. falciparum in erythrocytes, SYBR Green DNA, 72 h; series mostly up to 28.7 µM
[1] = test system: FAB9
Method in brief: (§1)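 Three-day growth assay of blood-stage parasites in erythrocytes (0.3% parasitemia, 2.5% hematocrit) at 37 C, 5% CO2, quantified by SYBR Green DNA staining after overnight detergent lysis.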

[2] = test system: GB4
Method in brief: as §1

[3] = test system: HB3
Method in brief: as §1

[4] = test system: ICS
Method in brief: as §1

[5] = test system: JCK
Method in brief: as §1

[6] = test system: N140
Method in brief: as §1

[7] = test system: P93_24
Method in brief: as §1

[8] = test system: P94_40
Method in brief: as §1

[9] = test system: PAD
Method in brief: as §1

[10] = test system: PC15
Method in brief: as §1

Measured: Potency

O=C(O)c1cc(=O)c2c(OCC(O)COc3cccc4oc(C(=O)O)cc(=O)c34)cccc2o1
inactive: all assays above

O=C(O)c1cccc(-c2noc(-c3ccccc3F)n2)c1
inactive: all assays above

Nc1cccc2c1CN(C1CCC(=O)NC1=O)C2=O (stereo not drawn)
inactive: all assays above

CN1C(C(=O)Nc2ccccn2)=C(O)c2sccc2S1(=O)=O
inactive: all assays above

CC1(C)CCC(C)(C)c2cc(NC(=O)c3ccc(C(=O)O)cc3)ccc21
inactive: all assays above

C[C@H](Cn1cnc2c(N)ncnc21)OCP(=O)(O)O
inactive: all assays above

CS(=O)(=O)OCCCCOS(C)(=O)=O
inactive: all assays above

Cc1ccc(C)c(OCCCC(C)(C)C(=O)O)c1
inactive: all assays above

CNC[C@H](O)c1ccc(O)c(O)c1
inactive: all assays above

CC1(C)NC(=O)N(c2ccc([N+](=O)[O-])c(C(F)(F)F)c2)C1=O
inactive: all assays above

O=C(CS(=O)Cc1ccco1)NCC=CCOc1cc(CN2CCCCC2)ccn1 (stereo not drawn)
inactive: all assays above

CC(C)c1ccc2oc3nc(N)c(C(=O)O)cc3c(=O)c2c1
not listed: [9]
inactive: all other assays above

Nc1ccn([C@@H]2O[C@H](CO)[C@@H](O)C2O)c(=O)n1 (stereo partly drawn)
inactive: all assays above

CC(S)C(=O)NCC(=O)O (stereo not drawn)
inactive: all assays above

CC(C)[C@H](N)C(=O)OCCOCn1cnc2c(=O)[nH]c(N)nc21
inactive: all assays above

O=C(O)c1cccnc1Nc1cccc(C(F)(F)F)c1
inactive: all assays above

Oc1ccc(OCc2ccccc2)cc1
not listed: [4]
inactive: all other assays above

C[Se]CCC(N)C(=O)O (stereo not drawn)
inactive: all assays above

CN(C)CCc1c[nH]c2ccc(Cn3cncn3)cc12
inactive: all assays above
